VP16 counter: inhibits Gal4-VP16 luciferase reporter, ROR gamma counter-screen. Potency, µM (highest dose often 53.6 µM), inactives show top-dose activity, negative = inhibition, most hits filed as inhibitors. actives 3.5% (n = 310,000). AID 2546. Drosophila S2 Gal4-VP16 UAS-luciferase, luminescence, 20 h;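 note: Gal4-VP16 expression switched on by copper sulfate through the metallothionein promoter; % is set by controls: 0 for no effect and ±100 for the full control effect; nearly all actives have a fitted effect of over 50% in size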
Mito fusion yeast: inhibitors of mitochondrial division or activators of mitochondrial fusion. S. cerevisiae fusion-defective mutant growth rescue, CellTiterGlo 48 h. Potency, µM (highest dose often 46.1 µM), inactives show at the top dose growth rescue (activation), hits mostly activators. actives 0.23% (n = 320,000). AID 485298; note: % of control where 0% means no effect; nearly all actives have a fitted effect of over 45% in size
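Growth-rescue viability read-out: after 48 h at the non-permissive 37C in glycerol/ethanol YPEG, yeast mitochondrial fusion mutants are measured by CellTiterGlo luminescence; compounds (23 nl pinned per well) restoring growth score as division inhibitors or fusion activators.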
a7 integrin act: activators of alpha7 integrin expression for muscular dystrophy; Potency, µM (highest dose often 38.3 µM), without a hit: at the highest dose activation, hits mostly activators; actives 0.064% (n = 350,000); alpha7betagal myoblasts, beta-gal FDG fluorescence, 48 h;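 note: 100% = response of the positive control SU9516; nearly all actives have a fitted effect of over 60% in size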
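alpha7betagal+/- myoblasts (passage 13, 250/well) treated 48 h at 37C with compounds at 1:260 dilution of DMSO stock. Lysed, then beta-galactosidase activity read as FDG fluorescence (ex 480/em 540) after 30 min, with pre-read for autofluorescence.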
Chronic BCR inh: chronic active BCR signaling inhibition; actives 0.05% (n = 340,000); Potency, µM (top dose mostly 46.1 µM), for inactives: top-dose activity change, negative = inhibition, actives largely listed as inhibitors; ABC-DLBCL IkBa-CBG/CBR reporter, luminescence ratio, 4 h; AID 493014; active = well fitted inhibition curve with a large enough effect in the signal ratio, with a control signal flat, not every such curve was filed as active; inconclusive = small, poorly fitted or top-dose-only effect, or effect the other way, or a change in a side signal; the % refers to the signal ratio;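 note: plate controls were basal doxycycline-induced cells for no effect and cells given 10 µM MG132 for full effect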
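Concentration-response series (up to 46 uM) were applied to TMD8 dual-reporter cells for 4 h at 37C with doxycycline. Green/red ratio, after filter-overlap correction, defined %Activity; red signal alone was normalised to basal cells and zero luminescence.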
RORg inh: ROR gamma (mouse) transcription inhibition. P51450. Drosophila S2 Gal4-RORgamma UAS-luciferase reporter, 20 h. Potency, µM (titrated, usually from 53.6 µM), for inactives: top-dose activity change, negative = inhibition, hits mostly inhibitors. actives 5.4% (n = 310,000); note: % is set by controls: 0 for no effect and ±100 for the full control effect; nearly all actives have a fitted effect of over 60% in size
Target sequence (P51450 whole entry, looked up, the tested form may be a part): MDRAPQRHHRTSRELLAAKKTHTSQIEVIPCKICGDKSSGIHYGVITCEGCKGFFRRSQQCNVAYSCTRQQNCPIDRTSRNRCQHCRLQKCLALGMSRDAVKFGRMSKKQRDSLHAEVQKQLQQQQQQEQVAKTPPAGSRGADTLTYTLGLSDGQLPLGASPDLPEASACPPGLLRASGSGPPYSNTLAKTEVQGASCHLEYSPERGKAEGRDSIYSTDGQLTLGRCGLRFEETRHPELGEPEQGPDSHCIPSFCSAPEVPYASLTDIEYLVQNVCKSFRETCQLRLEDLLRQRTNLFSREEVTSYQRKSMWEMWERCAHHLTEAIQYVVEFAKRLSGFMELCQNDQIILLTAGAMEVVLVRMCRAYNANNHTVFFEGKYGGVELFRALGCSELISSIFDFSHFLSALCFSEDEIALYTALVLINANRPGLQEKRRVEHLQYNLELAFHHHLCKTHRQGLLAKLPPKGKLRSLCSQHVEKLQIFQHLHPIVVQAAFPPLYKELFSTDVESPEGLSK
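A Gal4/UAS one-hybrid system in insect cells: metallothionein-promoter Gal4–ROR gamma fusion plus Photinus luciferase reporter. Copper sulfate 700 uM final, 20 hr ambient incubation, luminescent detection after 10 min with reagent.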
uPA surface inh: inhibitors of cell surface uPA generation; cell surface uPA generation assay, qHTS; Potency, µM (doses to about 38.3 µM), for the others: at the top dose activity change, negative = inhibition, most hits filed as inhibitors; actives 0.31% (n = 330,000); AID 540303; active = well fitted inhibition curve with a large enough effect; inconclusive = small, poorly fitted or top-dose-only effect; inactive = no such curve, though single readings can be large or run the other way; tested in mouse RAW 264.7 cells; note: % is set by controls: 0 for no effect and ±100 for the full control effect; nearly all actives have a fitted effect of over 55% in size
Numbers without * were called inactive; ? = inconclusive; . = not tested or not shown; [ ] = dose if it differs, or a comment. Hits are enriched below; roughly 5.5% of the tested compounds scored in any of these assays. Unless noted, calls come from the whole dose curve; as a rule, active = well fitted curve in the direction sought with a large enough effect; inconclusive = small, poorly fitted or top-dose-only effect, or another doubt; inactive = no such curve, though single readings can be large; an effect the other way counts as inactive or inconclusive. Potency is the fitted concentration of half-maximal effect.

SMILES	VP16 counter	Mito fusion yeast	a7 integrin act	Chronic BCR inh	RORg inh	uPA surface inh
CCOC(=O)c1c(N2C(=O)C=CC2=O)sc(C)c1C	-11%[0.365 µM]	-3%	-66%	?	4.5µM*	?
O=c1[nH]c(=S)n(-c2ccc(Cl)cc2)c(O)c1C=Nc1ccc(N2CCOCC2)cc1	3%	-2%	12%	7%	?	-2%
COc1cc([C@@H]2c3cc4c(cc3[C@@H](OC)[C@H]3COC(=O)[C@H]23)OCO4)cc(OC)c1O	-15%	?	-5%	?	14%	1.6µM*
C(=N\Nc1nncc2ccccc12)/c1ccccn1	3.5µM*	-1%	2%	?	1.4µM*	-11%
COC(=O)C(O)(c1ccc(NC(=O)NC2CCCCC2)cc1)C(F)(F)F (stereo not given)	3%	-16%	8%	-5%	?	-3%
COc1ccc(C(=O)N/N=C/c2ccc(N(C)c3ccccc3)cc2)cc1	.	.	2%	.	.	?
CCOC(=O)c1c(NC(=O)C(c2ccccc2)c2ccccc2)sc2c1C1CCN2CC1	?	5%	-25%	?	-12%	-12%
COc1cc2c(cc1OC)[C@@H]1C(=O)c3ccc4oc(C(C)C)cc4c3OC1CO2 (stereo not given in full)	0.32µM*	.	.	.	5µM*	.
CCCCn1c(=O)c(C(=O)Nc2ccccc2C)c(O)c2ccccc21	-24%	-1%	29%	-2%	?	-1%
C[C@@H]1Cc2c(Cl)cc(C(=O)N[C@@H](Cc3ccccc3)C(=O)O)c(O)c2C(=O)O1	22µM*	.	.	.	?	.
Cl/C=C/CCl	-1%	.	.	.	0%	.
O=C(Nc1ccccc1C(=O)N/N=C/c1ccco1)c1ccccc1Cl	?	3%	-14%	-5%	3.5µM*	0%
O=C(N/N=C/c1cccnc1)c1ccc(NC(=O)C(c2ccccc2)c2ccccc2)cc1	6.3µM*	-1%	-40%	-4%	-44%	-8%
O=C1NC(=O)N(Cc2ccccc2)C(=O)/C1=C/C=C/c1ccco1	13µM*	0%	-37%	?	?	?
COC(=O)C(O)(c1ccc(NC(=S)NC(=O)c2ccc(Cl)cc2Cl)c(C)c1)C(F)(F)F (stereo not given)	?	-24%	1%	?	8.9µM*	-15%
NC(=O)[C@H]1CC2(CC(c3cccc(NC(=O)COc4ccc(Cl)cc4)c3)=NO2)CN1C(=O)Cc1ccc([N+](=O)[O-])cc1 (stereo not given in full)	2%	0%	11%	?	14%	?
Cc1cc(Br)ccc1S(=O)(=O)NCc1ccccc1	6%	7%	5%	1%	20%	?
O=c1c2cc(N3CCOCC3)ccc2[nH]c(=S)n1Cc1ccc(Cl)cc1	0.56µM*	9%	9%	-3%	8.9µM*	-1%
CNc1ccccc1C(=O)O	-4%	.	.	.	-21%	.
CC(Cl)CCl (stereo not given)	1%	.	.	.	-1%	.
CCCNC(=O)C(Cc1ccc(C(F)(F)P(=O)(OCC)OCC)cc1)NC(=O)c1ccc(C#N)cc1 (stereo not given)	.	.	1%	?	.	4%
CC(C)c1ccc(-n2c(-c3ccccc3)c[n+]3c2CCc2ccccc2-3)cc1	3.5µM*	-14%	?	?	4.5µM*	?
O=C(Nc1cc(C(F)(F)F)ccc1O)Nc1cc(C(F)(F)F)ccc1O	?	.	.	.	-29%	.
OC[P+](CO)(CO)CO	1%	.	.	.	-11%	.
CC(C)c1ccc(N2C(=O)NC(=O)/C(=C\c3cnc(-c4ccccc4)nc3)C2=O)cc1	-2%	3%	18%	2%	1%	6%
SMILES	VP16 counter	Mito fusion yeast	a7 integrin act	Chronic BCR inh	RORg inh	uPA surface inh
CC(C)C(=O)c1cn(Cc2ccccc2C#N)c2ccccc12	7%	19%	-31%	3%	1%	-1%
CCCCCC1CC(CC(=O)NC(=S)Nc2ccc([N+](=O)[O-])cc2)C(=O)O1 (stereo not given)	?	24%	-4%	24%	71µM*	2%
O=C1NC[C@H](c2ccccc2)OC(=O)[C@H](Cc2ccc(F)cc2)C/C=C\C[C@H]1CC(=O)N(CCO)Cc1ccccc1	.	.	-43%	5%	.	-24%
CC1=C(O)C(=O)C=C2C1=CC=C1[C@]2(C)CC[C@@]2(C)C3C[C@](C)(C(=O)O)CC[C@@]3(C)CC[C@@]12C (stereo not given in full)	?	.	.	.	3.2µM*	.
CCOC(=O)Cn1cc([N+](=O)[O-])nc1[N+](=O)[O-]	13µM*	-20%	-58%	?	10µM*	-8%
CC(C)(C)c1cc([N+](=O)[O-])cc(C(C)(C)C)c1O	4.5µM*	-3%	-23%	10%	14µM*	7.9µM*
COc1ccc(CC(=O)NC(=S)NNC(=O)COc2c(C)cccc2C)cc1	-22%	-7%	20%	3%	13µM*	-1%
COc1cc(C(O)P(=O)(OCC(C)C)c2ccc(N(C)C)cc2)cc(OC)c1OC (stereo not given)	2%	-2%	-7%	?	9%	1%
O=C(c1ccc2c(c1)OCO2)C1CCCN(Cc2c(F)cccc2Cl)C1 (stereo not given)	2%	3%	-36%	12%	4%	12%
CN1C2CCCC1CC(=O)C2	3%	.	.	.	11%	.
O=C(Nc1ccccc1[N+](=O)[O-])c1ccc(S(=O)(=O)N2CCCC2)cc1	6%	5%	-39%	3%	?	3%
C[C@@H]1CN([C@@H](C)CO)C(=O)c2c(c3ccccc3n2C)-c2ccccc2CO[C@H]1CN(C)C(=O)[C@H](C)c1ccccc1	.	.	-55%	.	.	.
S=C=NCc1ccccc1	?	.	.	.	5.6µM*	.
COc1ccc(C(=O)NC(=S)N2C[C@H]3C[C@H](C2)c2cccc(=O)n2C3)cc1OC	-9%	4%	22%	11%	-34%	2%
CCC1OC2(C)C(O)C(/C=C/C=C/C=C/c3oc(=O)cc(OC)c3C)OC1(C)C2OC(C)=O (stereo not given)	.	.	.	.	0.04µM*	.
O=C1NC(=S)NC(=O)C1=Cc1cccn1-c1ccc(O)cc1	8.9µM*	-5%	-60%	?	2.8µM*	?
C[CH2][Hg][S]c1ccccc1C(=O)O	0.63µM*	.	.	.	1.1µM*	?
COc1cccc(-c2sc3ccccc3c2-c2ccc(OCCN(C)C)cc2)c1	.	.	-5%	?	.	?
CCCCCc1cc(O)c2c(c1)OC(C)(C)C1CC=C(C)CC21 (stereo not given)	?	.	.	.	31%	.

Bioassay records from PubChem BioAssay.
